Only some compounds are listed: those with a hit (about 2.3% of all), similar ones and a draw of the others.
CHRM1 PAM: potentiates human M1 receptor response to acetylcholine. P11229. CHO-K1 hM1, Fluo-8 calcium fluorescence, ACh EC20; 0% = ACh EC20, 100% = maximal ACh. activation, % at 3 µM. hit rate 0.088% among 360,000. AID 588819; in the data active = activation above about 19%, passing the limit was not always enough
Target sequence (P11229 whole entry, looked up): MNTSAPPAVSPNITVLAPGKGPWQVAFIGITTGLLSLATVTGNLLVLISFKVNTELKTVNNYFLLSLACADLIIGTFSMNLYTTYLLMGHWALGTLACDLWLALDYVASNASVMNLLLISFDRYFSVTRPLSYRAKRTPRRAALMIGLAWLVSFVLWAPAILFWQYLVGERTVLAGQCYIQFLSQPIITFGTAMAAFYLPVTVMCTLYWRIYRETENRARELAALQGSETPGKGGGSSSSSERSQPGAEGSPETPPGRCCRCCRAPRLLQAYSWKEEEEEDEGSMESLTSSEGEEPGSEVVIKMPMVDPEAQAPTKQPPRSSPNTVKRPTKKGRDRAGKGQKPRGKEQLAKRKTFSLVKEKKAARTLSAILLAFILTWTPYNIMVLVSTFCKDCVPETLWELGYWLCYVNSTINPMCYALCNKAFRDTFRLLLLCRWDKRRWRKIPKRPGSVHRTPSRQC
M1 PAM parental: M1 PAM counterscreen hit in parental CHO-K1 cells. ATP EC20, Fluo-8 calcium fluorescence; 0% at ATP EC20, 100% at ATP max. activation, % at 3 µM. hit rate 0.02% among 360,000;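 active = activation above the run cutoff, the mean activation of all test compounds plus 3 SD, cut at about 40% in these data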;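 also: peak over basal fluorescence ratio in a 140 s read after ATP addition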
CHO-K1 Ca ag: nonselective activator or artifact in parental CHO-K1 cells; Fluo-8 calcium fluorescence; scaled to maximal ATP response, vehicle zero; activation, % at 3 µM; hit rate 0.48% among 360,000; in the data active = activation above about 15%;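 also: untransfected CHO-K1 host cells lacking M1 receptor as counterscreen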
M1 antag: antagonists of human M1 muscarinic receptor; P11229; CHO-K1 hM1, Fluo-8 calcium fluorescence, ACh EC80 antagonist; inhibition, % at 3 µM; hit rate 1.3% among 360,000;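 active = percent inhibition above its own plate's cutoff, namely the mean of that plate's compound wells plus 3 SD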;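 also: peak over basal fluorescence ratio during 140 s after agonist addition; 0% = ACh EC80 plus DMSO and 100% = DMSO alone without agonist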
CHO-K1 Ca antag: counter-screen for M1 antagonists: effect in parental CHO-K1 cells. hit rate 0.6% among 360,000. inhibition, % at 3 µM. ATP-induced calcium, Fluo-8 fluorescence;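 active = inhibition above a per-plate cutoff, the plate's mean sample inhibition plus 3 SD, cut at about 24% in these data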;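 also: 0% = DMSO plus EC80 ATP and 100% = DMSO alone without ATP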
M1 ag: agonists of human M1 muscarinic receptor. hit rate 0.33% among 360,000. CHO-K1 hM1, Fluo-8 calcium fluorescence, agonist mode; 0% DMSO, 100% acetylcholine EC100. activation, % at 3 µM;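 active = activation above the run's mean compound activation plus 3 SD, cut at about 16% in these data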;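 also: peak over basal fluorescence ratio within a 140 s kinetic read after compound addition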
* = called active by the depositor; . = no result shown.

SMILES | CHRM1 PAM | M1 PAM parental | CHO-K1 Ca ag | M1 antag | CHO-K1 Ca antag | M1 ag
CCOC(=O)C1CCCN(S(=O)(=O)c2ccc(NC(C)=O)cc2)C1 (configuration not stated) | 7 | 0 | 4 | 0 | -9 | -4
COc1ccccc1CN1C[C@@H]2C[C@@H](c3[nH]c4c(C)cccc4c3C)N3CCC[C@@]23C1=O | 10 | 31 | 15* | -10 | -24 | 1
COc1cccc(Nc2ncnc3ccc(Br)cc23)c1 | -4 | -12 | 0 | 0 | 1 | -6
COc1ccc(CCNc2nc(-c3cccnc3)nc3ccccc23)cc1OC | -13 | -6 | 7 | 25* | 23 | -8
CN(Cc1ccc(Cl)cc1)C(=O)CNC(=O)C12CC3CC(CC(C3)C1)C2 | 9 | 7 | 2 | -10 | -2 | 0
C=C1C(C(=O)Nc2ccc(OCC)cc2)C1C(=O)Nc1ccc(OCC)cc1 (configuration not stated) | -1 | -4 | 5 | 8 | 0 | -4
Cc1ccc(C(C)C)c(OCCNCCc2ccccc2)c1 | -21 | 28 | 15 | 30* | -4 | -1
COc1ccc(-c2oc3c4c2C(=O)OCCOC4CCC3)cc1 (configuration not stated) | . | 23 | 0 | . | -23 | .
CN1CCN(C2=CC3=CC(=C(C#N)C#N)CCC3CC2)CC1 (configuration not stated) | -28 | -25 | 522* | 103* | 85* | 896*
CCOC(=O)c1c(C(C)(C)C)oc2ccc(OCC#N)cc12 | -17 | 19 | 0 | 28* | -12 | -4
CCC(C(=O)NC1CCCCCC1)c1ccccc1 (configuration not stated) | -4 | -25 | 0 | 1 | 11 | -8
COc1cccc(-c2nc3ccccc3s2)c1O | 12 | 18 | 15* | 2 | 1 | -9
C[C@@]12C(=O)Nc3cc(Cl)ccc3C(=O)N1[C@H]1c3cc(Cl)ccc3OC[C@@H]1[C@@H]2c1ccccc1 | -1 | 9 | 0 | -4 | -11 | -5
CCN(CC(=O)Nc1ccc(OC)cc1)C(=O)c1ccc2c(c1)NC(=O)C(C)S2 (configuration not stated) | 3 | -11 | 0 | -4 | 1 | -3
Cc1cccc(C(=O)N2CC(=O)Nc3ccc(F)cc3C2c2ccc(F)cc2)c1 (configuration not stated) | 1 | 6 | 2 | 2 | -6 | -3
CCNc1nc(NC(C)(C)C)nc(N2CCCCC2)n1 | -28 | 21 | 5 | 86* | -8 | -11
CC(C)(C)OC(=O)CNC(=O)c1[nH]cnc1C(=O)NCCCCCN | 2 | 2 | 0 | 2 | -6 | -7
CC(C)(C)NC(=O)CSc1nc2ccc(NC(=O)CSc3nnnn3Cc3ccccc3)cc2s1 | -8 | 12 | 6 | 19* | 16 | 3
COc1ccc(NC(=O)CN2C(=O)NC(CC(C)C)C2=O)cc1S(=O)(=O)N1CCOCC1 (configuration not stated) | 10 | 17 | 1 | -5 | -12 | -2
COCC(=O)NC1(c2nnnn2CCOC(=O)Nc2ccc(Cl)cc2)CCCCC1 | 10 | 18 | 4 | -3 | -19 | -6
COc1ccc(C(CC(=O)c2ccccc2)S(=O)(=O)c2ccc(C)cc2)cc1 (configuration not stated) | 9 | 16 | 0 | -16 | -12 | -6
CNC(=O)COc1coc(CN2CCN(c3ccc(OC)cc3)CC2)cc1=O | -3 | 7 | 1 | 1 | 2 | -1
COCc1ccc(C(=O)N2CCCC(C(=O)c3ccc(Cl)cc3C)C2)o1 (configuration not stated) | 10 | 13 | 2 | -9 | -15 | -1
O=C(N/N=C/c1ccc(O)cc1)c1ccc(COc2cc(Cl)ccc2Cl)o1 | 0 | 20 | 15* | 0 | 14 | 36*
COc1ccc(-c2csc(-c3[nH]cnc3N)n2)cc1 | 8 | 13 | 1 | -7 | -18 | 2
SMILES | CHRM1 PAM | M1 PAM parental | CHO-K1 Ca ag | M1 antag | CHO-K1 Ca antag | M1 ag
CN(C)C1=NC[C@H](Cc2ccccc2)N1CCCCc1ccccc1 | -23 | 13 | 2 | 34* | -17 | -9
Cc1ccc(-n2c(-c3cccnc3)n[nH]c2=S)c(C)c1 | 7 | -6 | 0 | 1 | 26* | -2
CC(Oc1ccccc1C(N)=O)C(=O)Nc1ccc(S(=O)(=O)N2CCCC2)cc1 (configuration not stated) | -24 | -13 | 1 | 59* | 6 | -7
COC(=O)c1cc2ccsc2n1Cc1nc(-c2ccc(OC)cc2)oc1C | -34 | 6 | 1 | 45* | -12 | -10
CC(=O)Oc1ccccc1/C=C/c1ccc2ccccc2[n+]1C | -29 | -21 | 0 | 54* | 9 | -8
O=C(NCc1ccc(Cl)cc1)c1ccc(CNc2c(N3CCCC3)c(=O)c2=O)cc1 | -4 | 11 | 1 | 9 | -6 | -4
N#CC1(NC(=O)COC(=O)C2=COCCO2)CCCCC1 | 2 | 12 | 19* | -2 | -12 | 24*
Cc1ccc(/C=C/C(=O)O)cc1S(=O)(=O)NC1CCS(=O)(=O)C1 (configuration not stated) | 5 | 18 | 2 | 1 | -9 | -9
C#CC[N+](C)(C)CCCCCCCCCCCC | -26 | 29 | 24* | 56* | -7 | -14
CCCCNC(=S)Nc1ccc(Cl)cc1 | -10 | -11 | 10 | 14 | 31* | -3
COc1ccc(-n2c(SCc3ccc([N+](=O)[O-])cc3)nnc2-c2ccccc2)cc1 | 5 | 25 | 16* | 0 | -1 | -10
Cc1ccccc1-n1c(=O)cc(N2CCc3ccccc3C2)[nH]c1=O | 4 | 13 | 18* | -1 | 5 | -4
COc1ccc(C)cc1NC(=O)CCc1ccc(S(=O)(=O)N2CCOCC2)cc1 | 3 | 3 | 0 | -2 | -2 | -2
O=P(CCCCCCCCCP(=O)(c1ccccc1)c1ccccc1)(c1ccccc1)c1ccccc1 | -10 | -1 | 6 | 32* | 16 | 2
CC(=O)c1cccc(NC(=O)Nc2cccs2)c1 | 1 | -3 | 1 | 2 | 26* | 5
CCCNC(=O)C1(C)CCN(Cc2noc(-c3ccccc3OC)n2)C1 (configuration not stated) | 5 | -4 | 0 | -10 | -7 | -2

Screens (PubChem)
